Measured values: the supplement of paper PMC9877034
Counter-ions that a name gives are not always drawn. In all, about 1,000 compounds were measured (“cFRET/donor change relative to DMSO, normalised to beta-lapachone positive control (supercomplex I-IV assembly)”: median about 0.18, lowest 2% from about -1 on). For the sample, the lowest values were picked, then their nearest neighbours and some compounds at random.

Test system: C2C12 (NDUFB8-AcGFP / COX8A-DsRed-Monomer FRET reporter)
Test: cFRET/donor change relative to DMSO, normalised to beta-lapachone positive control (supercomplex I-IV assembly) (fraction of beta-lapachone effect); higher = more respiratory supercomplex assembly
Details: 40 µM; 24 h
Method: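 Cells were treated with 40 uM compound for 24 h and imaged on an IN Cell Analyzer 6000. Corrected FRET was divided by donor signal (cFRET/donor) and measured in two replicate experiments. The score is (mean cFRET/donor of compound - mean DMSO) / (mean beta-lapachone 40 uM - mean DMSO). Compounds flagged for prominent cell death, abnormal morphology or decreased cell number were excluded.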

Point of comparison: `CN(C)c1cc2c(Nc3ccc4c(cnn4Cc4ccccc4)c3)ncnc2cn1`, cFRET/donor change -7.46. Against it:
- CCCCC1(C2CCCC2)Cc2cc(OCC(=O)O)c(Cl)c(Cl)c2C1=O (stereo in doubt) [R(+)-Butylindazone] — higher, 0.322
- CC(=O)NC[C@H]1CN(c2ccc(N3CCOCC3)c(F)c2)C(=O)O1 [Linezolid] — higher, 0.372
- CCCCCCCCCCCCCCCC(=O)OC[C@H](COP(=O)(O)OCCNC(=O)[C@H](C)NC(=O)CC[C@@H](NC(=O)[C@H](C)NC(=O)[C@@H](C)O[C@H]1[C@H](O)[C@@H](CO)OC(O)[C@@H]1NC(C)=O)C(N)=O)OC(=O)CCCCCCCCCCCCCCC (stereo partly drawn) [Mifamurtide] — higher, -0.0931
- O=C1CCCC(=O)C1C(=O)c1ccc(C(F)(F)F)cc1[N+](=O)[O-] [Nitisinone] — higher, 0.0147
- C=C1C[C@@]23CC[C@H]4[C@@](C)(CCC[C@@]4(C)C(=O)O[C@@H]4O[C@H](CO)[C@@H](O)[C@H](O)[C@H]4O)[C@@H]2CC[C@]1(O[C@@H]1O[C@H](CO)[C@@H](O)[C@H](O)[C@H]1O[C@@H]1O[C@H](CO)[C@@H](O)[C@H](O)[C@H]1O)C3 [Stevioside] — higher, 0.0782
- N[C@H](C(=O)O)[C@H](Cc1ccccc1)C(=O)O [L-Beta-threo-benzyl-aspartate] — higher, -0.122
- CCCCCCCCCCCCCCC[C@H](O)[C@H](N)CO (racemic) [DL-erythro-Dihydrosphingosine] — higher, 0.48
- CC(C)NCC(O)c1ccc(O)c(O)c1 (single isomer, unassigned; (-)) [(-)-Isoproterenol hydrochloride] — higher, 0.53
- C[C@]12C=CC(=O)C=C1CC[C@@H]1C2=CC[C@]2(C)[C@@H](C(=O)CN3CCN(c4cc(N5CCCC5)nc(N5CCCC5)n4)CC3)CC[C@@H]12 — higher, -1.85
- CCN(CC)CCCCNc1ncc2cc(-c3c(Cl)cccc3Cl)c(NC(=O)NC(C)(C)C)nc2n1 — higher, 0.403
- Cc1cn([C@H]2C[C@H](N=[N+]=[N-])[C@@H](CO)O2)c(=O)[nH]c1=O [3'-Azido-3'-deoxythymidine] — higher, -0.184
- O=CN(O)CCCP(=O)(O)O [Fosmidomycin sodium salt hydrate] — higher, 0.0766
- N[C@H](C(=O)O)[C@H](O)c1ccc(O)c(O)c1 — higher, 0.419
- O=c1[nH]c(=O)n(C2CCCO2)cc1F (stereo not drawn) [Tegafur] — higher, 0.268
- O=C(NOC[C@H](O)CO)c1ccc(F)c(F)c1Nc1ccc(I)cc1F — higher, 0.21
- COc1cc2ncnc(Nc3cccc(Cl)c3)c2cc1OC [Tyrphostin AG 1478] — higher, 0.19
- CC1=C(C(=O)O)N2C(=O)[C@@H](NC(=O)[C@H](N)c3ccccc3)[C@H]2SC1 [Cephalexin hydrate] — higher, 0.038
- CNS(=O)(=O)CCc1ccc2[nH]cc(C3CCN(C)CC3)c2c1 [Naratriptan hydrochloride] — higher, 0.347
- O=c1c(-c2ccc(O)cc2)coc2cc(O)ccc12 [Daidzein] — higher, 0.201
- O=c1cc(-c2ccccc2)oc2c(O)c(O)ccc12 [7,8-Dihydroxyflavone hydrate] — higher, -0.0745
- O=c1cc(-c2ccc(O)cc2)oc2cc(O)cc(O)c12 [Apigenin] — higher, -1.74
- O=c1c(O)c(-c2ccc(O)cc2O)oc2cc(O)cc(O)c12 [Morin] — higher, -3.25
- COc1ccc(-c2cc(=O)c3c(O)c(OC)c(OC)cc3o2)cc1O [Eupatorin] — higher, 0.395
- O=C(Nc1ccccc1C(=O)NC1CCCCNC1=O)c1cc2ccccc2s1 (stereo not drawn) — higher, 0.384
- CN1[C@@H]2CC[C@H]1C[C@@H](OC(=O)C(O)c1ccccc1)C2 (mixture of isomers) [DL-Homatropine hydrobromide] — higher, 0.0655
- Cn1c(=O)c2[nH]c(C3CCCC3)nc2n(C)c1=O [8-Cyclopentyl-1,3-dimethylxanthine] — higher, 0.158
- Cn1c(=O)c2[nH]c(-c3ccc(S(=O)(=O)O)cc3)nc2n(C)c1=O [8-(p-Sulfophenyl)theophylline] — higher, 0.086
- Cn1c(=O)c2[nH]c(-c3ccccc3)nc2n(C)c1=O [1,3-Dimethyl-8-phenylxanthine] — higher, -1.5
- Cc1c(O)cccc1C(=O)N[C@@H](CSc1ccccc1)[C@H](O)CN1C[C@H]2CCCC[C@H]2C[C@H]1C(=O)NC(C)(C)C [Nelfinavir mesylate hydrate] — higher, -0.54
- O=C(O)CCc1ccc(NCc2cccc(Oc3ccccc3)c2)cc1 — higher, -0.4
- C[C@@H](c1ncncc1F)[C@](O)(Cn1cncn1)c1ccc(F)cc1F [Voriconazole] — higher, 0.181
- NC1CONC1=O (racemic) [DL-Cycloserine] — higher, 0.397
- NC(N)=NC(=O)c1nc(Cl)c(N2CCCCCC2)nc1N [5-(N,N-hexamethylene)amiloride] — higher, 0.351
- CCOc1ncc(S(=O)(=O)N2CCN(CC)CC2)cc1-c1nc(=O)c2nn(CCOC)c(CC)c2[nH]1 [Gisadenafil besylate salt] — higher, 0.0753
- O=C1Nc2ccc(I)cc2/C1=C/c1cc(Br)c(O)c(Br)c1 — higher, -3
- N=C(N)c1ccc(OCCCCCOc2ccc(C(=N)N)cc2)cc1 [Pentamidine isethionate] — higher, 0.191
- CC(C)(NS(=O)(=O)c1ccc(Oc2ccc(F)cc2)cc1)C(=O)NO — higher, 0.196
- CN1[C@@H]2CC[C@H]1C[C@@H](OC(c1ccccc1)c1ccccc1)C2 [Benztropine mesylate] — higher, 0.586
- Cc1c(-c2ccc(-c3ccccc3F)cc2)nc2ccc(F)cc2c1C(=O)O [Brequinar sodium salt hydrate] — higher, 0.431
- Nc1ccc(CCNc2ncnc3c2ncn3C2OC(CO)C(O)C2O)cc1 (stereo not drawn) [N6-2-(4-Aminophenyl)ethyladenosine] — higher, 0.338
- CCCC(CCC)C(=O)O[C@H]1C[C@H]2CC[C@@H](C1)[N+]2(C)C [Anisotropine methyl bromide] — higher, 0.0542
- COc1ccc(CCn2nnnc2C2(c3ccc(C)cc3)CC2)cc1 [Mephetyl tetrazole] — higher, 0.388
